Legend:
[1] = biological target: T1, Tyrosine-protein kinase ITK/TSK (Homo sapiens) (UniProt Q08881); conditions: at 1 µM;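 note: values are mean percent inhibition of ITK from the GSK PKIS screen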
T1 sequence (whole entry): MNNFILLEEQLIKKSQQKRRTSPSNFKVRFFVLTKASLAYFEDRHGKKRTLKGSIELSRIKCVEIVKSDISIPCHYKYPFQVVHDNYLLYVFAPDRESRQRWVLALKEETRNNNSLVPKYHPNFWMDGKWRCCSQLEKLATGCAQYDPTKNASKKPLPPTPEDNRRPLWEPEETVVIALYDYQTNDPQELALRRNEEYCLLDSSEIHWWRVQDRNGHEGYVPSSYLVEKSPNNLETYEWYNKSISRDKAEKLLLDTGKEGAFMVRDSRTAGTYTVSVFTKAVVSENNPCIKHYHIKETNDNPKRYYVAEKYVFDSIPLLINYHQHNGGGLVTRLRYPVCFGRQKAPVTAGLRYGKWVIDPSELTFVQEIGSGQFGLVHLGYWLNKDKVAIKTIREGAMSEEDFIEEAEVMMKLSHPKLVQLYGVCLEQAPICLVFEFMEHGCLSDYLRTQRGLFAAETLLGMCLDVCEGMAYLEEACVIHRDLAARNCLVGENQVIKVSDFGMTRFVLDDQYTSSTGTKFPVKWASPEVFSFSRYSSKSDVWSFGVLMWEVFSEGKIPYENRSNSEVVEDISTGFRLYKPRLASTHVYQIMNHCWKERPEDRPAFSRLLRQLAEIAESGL

[2] = biological target: Tyrosine-protein kinase JAK1 (Homo sapiens) (UniProt P23458); conditions: at 0.1 µM
[3] = biological target: Tyrosine-protein kinase JAK1 (Homo sapiens) (UniProt P23458); conditions: at 1 µM
[4] = biological target: Tyrosine-protein kinase JAK2 (Homo sapiens) (UniProt O60674); conditions: at 0.1 µM
[5] = biological target: Tyrosine-protein kinase JAK2 (Homo sapiens) (UniProt O60674); conditions: at 1 µM
[6] = biological target: T2, Tyrosine-protein kinase JAK3 (Homo sapiens) (UniProt P52333); conditions: at 0.1 µM
T2 sequence (whole entry): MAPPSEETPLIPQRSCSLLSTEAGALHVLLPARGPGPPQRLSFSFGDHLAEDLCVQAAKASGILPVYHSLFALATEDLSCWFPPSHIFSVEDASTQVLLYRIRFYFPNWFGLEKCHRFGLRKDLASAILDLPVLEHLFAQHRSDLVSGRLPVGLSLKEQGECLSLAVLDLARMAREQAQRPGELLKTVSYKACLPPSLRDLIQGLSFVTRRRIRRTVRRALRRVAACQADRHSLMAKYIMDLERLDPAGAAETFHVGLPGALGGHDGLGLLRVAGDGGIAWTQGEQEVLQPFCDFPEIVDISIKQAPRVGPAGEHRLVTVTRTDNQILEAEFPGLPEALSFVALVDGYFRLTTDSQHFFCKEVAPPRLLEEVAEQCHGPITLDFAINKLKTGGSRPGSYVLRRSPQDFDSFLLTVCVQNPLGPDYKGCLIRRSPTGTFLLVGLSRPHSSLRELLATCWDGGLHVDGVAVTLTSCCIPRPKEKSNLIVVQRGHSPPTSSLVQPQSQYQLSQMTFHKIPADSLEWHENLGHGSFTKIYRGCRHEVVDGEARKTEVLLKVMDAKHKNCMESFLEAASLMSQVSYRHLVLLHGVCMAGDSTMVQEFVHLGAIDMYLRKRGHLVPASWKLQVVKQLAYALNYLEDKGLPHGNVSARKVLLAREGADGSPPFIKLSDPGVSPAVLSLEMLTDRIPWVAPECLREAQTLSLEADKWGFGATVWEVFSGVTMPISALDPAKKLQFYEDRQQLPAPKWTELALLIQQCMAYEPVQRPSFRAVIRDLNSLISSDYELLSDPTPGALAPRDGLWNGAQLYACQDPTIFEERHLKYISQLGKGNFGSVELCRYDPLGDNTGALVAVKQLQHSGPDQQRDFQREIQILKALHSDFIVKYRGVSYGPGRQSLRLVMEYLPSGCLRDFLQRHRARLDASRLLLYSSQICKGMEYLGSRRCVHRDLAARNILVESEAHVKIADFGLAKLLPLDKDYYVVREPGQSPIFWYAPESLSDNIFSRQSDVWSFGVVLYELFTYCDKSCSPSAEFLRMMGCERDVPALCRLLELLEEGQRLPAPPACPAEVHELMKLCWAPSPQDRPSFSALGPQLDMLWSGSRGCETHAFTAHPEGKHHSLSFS

[7] = biological target: T2, Tyrosine-protein kinase JAK3 (Homo sapiens); conditions: at 1 µM
[8] = biological target: Vascular endothelial growth factor receptor 2 (Homo sapiens) (UniProt P35968); conditions: at 0.1 µM
[9] = biological target: Vascular endothelial growth factor receptor 2 (Homo sapiens) (UniProt P35968); conditions: at 1 µM
[10] = biological target: Mast/stem cell growth factor receptor Kit (Homo sapiens) (UniProt P10721); conditions: at 0.1 µM
[11] = biological target: Mast/stem cell growth factor receptor Kit (Homo sapiens) (UniProt P10721); conditions: at 1 µM
[12] = system: Mast/stem cell growth factor receptor Kit (Homo sapiens), P10721 [D816V]; conditions: at 0.1 µM
[13] = system: Mast/stem cell growth factor receptor Kit (Homo sapiens), P10721 [D816V]; conditions: at 1 µM
[14] = system: Mast/stem cell growth factor receptor Kit (Homo sapiens), P10721 [T670I]; conditions: at 0.1 µM
[15] = system: Mast/stem cell growth factor receptor Kit (Homo sapiens), P10721 [T670I]; conditions: at 1 µM
[16] = system: Mast/stem cell growth factor receptor Kit (Homo sapiens), P10721 [V560G]; conditions: at 0.1 µM
[17] = system: Mast/stem cell growth factor receptor Kit (Homo sapiens), P10721 [V560G]; conditions: at 1 µM
[18] = biological target: Tyrosine-protein kinase Lck (Homo sapiens) (UniProt P06239); conditions: at 0.1 µM
[19] = biological target: Tyrosine-protein kinase Lck (Homo sapiens) (UniProt P06239); conditions: at 1 µM
[20] = biological target: Leukocyte tyrosine kinase receptor (Homo sapiens) (UniProt P29376); conditions: at 0.1 µM
Leukocyte tyrosine kinase receptor (Homo sapiens), sequence (P29376 whole entry): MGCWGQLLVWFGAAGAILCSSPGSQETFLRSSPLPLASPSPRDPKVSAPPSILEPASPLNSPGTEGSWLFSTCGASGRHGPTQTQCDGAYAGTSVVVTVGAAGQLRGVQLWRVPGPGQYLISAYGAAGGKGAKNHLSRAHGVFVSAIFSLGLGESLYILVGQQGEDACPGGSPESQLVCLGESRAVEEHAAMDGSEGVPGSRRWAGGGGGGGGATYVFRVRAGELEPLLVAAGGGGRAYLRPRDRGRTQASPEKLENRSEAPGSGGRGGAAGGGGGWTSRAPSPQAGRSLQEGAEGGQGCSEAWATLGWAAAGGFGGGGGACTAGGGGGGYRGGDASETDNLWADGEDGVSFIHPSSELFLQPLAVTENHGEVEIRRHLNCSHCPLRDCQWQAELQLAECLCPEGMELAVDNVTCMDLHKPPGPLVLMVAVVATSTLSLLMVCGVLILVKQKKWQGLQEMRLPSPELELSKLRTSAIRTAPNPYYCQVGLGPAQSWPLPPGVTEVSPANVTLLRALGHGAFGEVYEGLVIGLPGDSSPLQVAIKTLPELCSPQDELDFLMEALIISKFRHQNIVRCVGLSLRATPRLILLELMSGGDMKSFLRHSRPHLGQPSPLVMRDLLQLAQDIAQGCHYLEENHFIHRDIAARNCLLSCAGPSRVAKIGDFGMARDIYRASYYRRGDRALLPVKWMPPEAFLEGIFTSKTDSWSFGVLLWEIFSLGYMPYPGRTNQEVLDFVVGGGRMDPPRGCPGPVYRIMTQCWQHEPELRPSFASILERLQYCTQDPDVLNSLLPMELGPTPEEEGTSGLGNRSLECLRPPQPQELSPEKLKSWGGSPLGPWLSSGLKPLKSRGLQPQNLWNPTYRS

Mast/stem cell growth factor receptor Kit (Homo sapiens), P10721 [D816V], sequence (P10721 whole entry D816V): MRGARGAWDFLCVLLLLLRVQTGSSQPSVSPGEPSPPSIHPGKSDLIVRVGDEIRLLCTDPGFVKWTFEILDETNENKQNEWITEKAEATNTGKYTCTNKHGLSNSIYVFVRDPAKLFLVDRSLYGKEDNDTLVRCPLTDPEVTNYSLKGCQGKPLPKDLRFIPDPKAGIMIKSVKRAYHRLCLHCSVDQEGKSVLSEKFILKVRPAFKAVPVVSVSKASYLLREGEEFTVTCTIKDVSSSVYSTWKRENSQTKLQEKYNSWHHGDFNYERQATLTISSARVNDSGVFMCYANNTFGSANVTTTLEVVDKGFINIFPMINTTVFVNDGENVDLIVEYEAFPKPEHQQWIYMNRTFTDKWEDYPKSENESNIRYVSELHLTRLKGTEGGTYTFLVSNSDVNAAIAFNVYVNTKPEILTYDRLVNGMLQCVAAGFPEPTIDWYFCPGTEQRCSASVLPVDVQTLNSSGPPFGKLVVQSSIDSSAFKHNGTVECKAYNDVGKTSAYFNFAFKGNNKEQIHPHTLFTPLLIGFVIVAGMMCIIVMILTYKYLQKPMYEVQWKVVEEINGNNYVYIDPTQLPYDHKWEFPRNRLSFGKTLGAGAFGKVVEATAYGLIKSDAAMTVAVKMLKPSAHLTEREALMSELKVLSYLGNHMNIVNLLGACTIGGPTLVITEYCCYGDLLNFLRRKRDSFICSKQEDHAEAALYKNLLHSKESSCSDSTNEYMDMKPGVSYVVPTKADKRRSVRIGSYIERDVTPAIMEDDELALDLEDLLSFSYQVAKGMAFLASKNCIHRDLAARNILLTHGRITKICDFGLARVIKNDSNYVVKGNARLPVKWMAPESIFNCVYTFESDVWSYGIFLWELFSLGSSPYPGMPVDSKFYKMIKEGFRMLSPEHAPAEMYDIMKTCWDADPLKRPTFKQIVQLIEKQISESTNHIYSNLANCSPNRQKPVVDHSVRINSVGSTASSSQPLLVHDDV
Tyrosine-protein kinase Lck (Homo sapiens), sequence (P06239 2-509 limits assumed): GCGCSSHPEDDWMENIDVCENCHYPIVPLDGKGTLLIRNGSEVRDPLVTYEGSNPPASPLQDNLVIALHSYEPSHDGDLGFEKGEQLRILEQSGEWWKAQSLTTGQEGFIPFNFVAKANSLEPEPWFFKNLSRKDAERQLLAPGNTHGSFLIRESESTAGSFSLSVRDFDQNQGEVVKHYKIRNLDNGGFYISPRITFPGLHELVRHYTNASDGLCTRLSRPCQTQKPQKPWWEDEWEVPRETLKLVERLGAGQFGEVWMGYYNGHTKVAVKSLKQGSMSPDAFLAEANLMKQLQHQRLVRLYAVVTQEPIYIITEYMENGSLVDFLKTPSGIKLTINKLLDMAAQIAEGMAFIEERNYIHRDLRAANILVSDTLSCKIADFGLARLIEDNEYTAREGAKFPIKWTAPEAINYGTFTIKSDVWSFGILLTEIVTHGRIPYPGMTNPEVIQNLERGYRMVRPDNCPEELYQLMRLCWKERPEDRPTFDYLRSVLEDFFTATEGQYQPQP
Mast/stem cell growth factor receptor Kit (Homo sapiens), P10721 [T670I], sequence (P10721 whole entry T670I): as the sequence (P10721 whole entry D816V) above, with T670I, V816D counted along it
Tyrosine-protein kinase JAK1 (Homo sapiens), sequence (P23458 whole entry): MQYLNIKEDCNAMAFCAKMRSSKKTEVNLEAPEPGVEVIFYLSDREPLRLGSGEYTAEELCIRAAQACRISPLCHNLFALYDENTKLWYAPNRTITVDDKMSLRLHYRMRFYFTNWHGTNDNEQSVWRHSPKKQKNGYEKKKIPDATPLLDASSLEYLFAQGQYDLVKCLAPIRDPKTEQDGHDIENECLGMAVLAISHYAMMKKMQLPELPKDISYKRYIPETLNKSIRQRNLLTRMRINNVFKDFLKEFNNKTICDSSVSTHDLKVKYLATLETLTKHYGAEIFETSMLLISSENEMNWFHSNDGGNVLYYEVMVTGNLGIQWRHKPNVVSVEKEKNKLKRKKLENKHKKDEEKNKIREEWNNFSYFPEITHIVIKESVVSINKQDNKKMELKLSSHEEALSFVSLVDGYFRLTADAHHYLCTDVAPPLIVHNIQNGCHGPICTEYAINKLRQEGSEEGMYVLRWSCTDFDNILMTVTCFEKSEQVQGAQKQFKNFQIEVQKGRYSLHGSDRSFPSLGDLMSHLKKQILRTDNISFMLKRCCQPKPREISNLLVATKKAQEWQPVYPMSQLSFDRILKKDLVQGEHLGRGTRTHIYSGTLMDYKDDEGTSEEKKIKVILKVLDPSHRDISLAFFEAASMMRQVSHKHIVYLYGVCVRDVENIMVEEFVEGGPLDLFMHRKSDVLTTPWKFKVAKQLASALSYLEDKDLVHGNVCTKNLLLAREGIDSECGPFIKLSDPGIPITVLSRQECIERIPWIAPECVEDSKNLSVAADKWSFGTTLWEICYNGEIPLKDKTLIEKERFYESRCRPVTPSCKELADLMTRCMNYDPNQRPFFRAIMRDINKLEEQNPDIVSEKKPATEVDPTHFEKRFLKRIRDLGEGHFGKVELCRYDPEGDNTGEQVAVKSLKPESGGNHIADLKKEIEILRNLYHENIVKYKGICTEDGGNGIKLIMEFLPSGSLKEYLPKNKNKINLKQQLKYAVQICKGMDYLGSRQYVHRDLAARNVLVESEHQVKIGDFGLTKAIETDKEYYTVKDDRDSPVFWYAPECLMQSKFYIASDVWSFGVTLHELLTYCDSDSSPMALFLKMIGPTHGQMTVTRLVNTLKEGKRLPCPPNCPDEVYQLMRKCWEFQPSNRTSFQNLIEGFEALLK
Tyrosine-protein kinase JAK2 (Homo sapiens), sequence (O60674 whole entry): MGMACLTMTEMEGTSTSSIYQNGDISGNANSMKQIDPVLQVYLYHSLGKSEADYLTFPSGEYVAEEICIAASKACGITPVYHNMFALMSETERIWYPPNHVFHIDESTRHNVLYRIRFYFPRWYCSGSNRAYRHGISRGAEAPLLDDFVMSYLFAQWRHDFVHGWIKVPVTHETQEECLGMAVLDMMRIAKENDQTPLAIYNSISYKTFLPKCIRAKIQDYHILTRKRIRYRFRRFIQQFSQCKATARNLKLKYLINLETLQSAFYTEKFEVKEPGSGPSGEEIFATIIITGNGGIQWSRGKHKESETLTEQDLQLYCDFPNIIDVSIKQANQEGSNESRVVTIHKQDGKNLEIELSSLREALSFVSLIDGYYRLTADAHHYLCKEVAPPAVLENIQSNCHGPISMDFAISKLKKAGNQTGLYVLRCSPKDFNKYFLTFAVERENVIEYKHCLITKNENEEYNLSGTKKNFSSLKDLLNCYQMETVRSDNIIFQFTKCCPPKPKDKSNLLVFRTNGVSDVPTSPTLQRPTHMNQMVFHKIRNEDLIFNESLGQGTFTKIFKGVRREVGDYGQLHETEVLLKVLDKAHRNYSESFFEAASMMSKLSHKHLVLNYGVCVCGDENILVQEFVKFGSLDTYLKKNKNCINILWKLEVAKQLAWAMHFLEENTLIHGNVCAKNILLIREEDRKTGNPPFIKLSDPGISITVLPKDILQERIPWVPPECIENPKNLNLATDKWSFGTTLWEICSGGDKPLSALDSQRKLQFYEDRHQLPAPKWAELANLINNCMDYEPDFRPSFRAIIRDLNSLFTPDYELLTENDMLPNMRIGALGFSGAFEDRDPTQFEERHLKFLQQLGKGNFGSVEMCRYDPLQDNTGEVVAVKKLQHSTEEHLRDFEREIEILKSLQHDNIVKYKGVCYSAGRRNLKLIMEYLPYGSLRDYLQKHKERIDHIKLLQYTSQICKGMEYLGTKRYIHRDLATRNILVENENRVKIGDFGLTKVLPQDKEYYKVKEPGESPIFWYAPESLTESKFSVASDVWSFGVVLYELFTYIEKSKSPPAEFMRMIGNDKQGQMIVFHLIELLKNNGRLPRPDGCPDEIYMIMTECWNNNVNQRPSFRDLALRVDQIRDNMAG
Mast/stem cell growth factor receptor Kit (Homo sapiens), sequence (P10721 whole entry): as the sequence (P10721 whole entry D816V) above, with V816D counted along it
Mast/stem cell growth factor receptor Kit (Homo sapiens), P10721 [V560G], sequence (P10721 whole entry V560G): as the sequence (P10721 whole entry D816V) above, with V560G, V816D counted along it

Structure (SMILES)	inhibition [1] [%]	inhibition [2] [%]	inhibition [3] [%]	inhibition [4] [%]	inhibition [5] [%]	inhibition [6] [%]	inhibition [7] [%]	inhibition [8] [%]	inhibition [9] [%]	inhibition [10] [%]	inhibition [11] [%]	inhibition [12] [%]	inhibition [13] [%]	inhibition [14] [%]	inhibition [15] [%]	inhibition [16] [%]	inhibition [17] [%]	inhibition [18] [%]	inhibition [19] [%]	inhibition [20] [%]
CCn1c(-c2nonc2N)nc2cncc(C(=O)N3CCNCC3)c21	2.09	4.28	4.72	4.03	2.86	-0.41	-0.7	3.99	9.13	7.95	7.52	4.16	4.92	2.72	3.08	-3.45	-0.74	3.56	5.67	5.18
NS(=O)(=O)c1cccc(-c2ccc3c(NC(=O)C4CC4)n[nH]c3c2)c1	0.22	–	-4.88	-0.14	-1.18	-0.5	1.58	0.44	6.32	-1.56	0.12	1.16	3.53	-3.61	-1.9	1.03	4.07	-1.55	3.43	0.03
NCc1ccc(-c2nc(-c3ccc(Cl)c(O)c3)c(-c3ccncc3)[nH]2)cc1	1.29	-0.11	2.34	0.65	0.75	1.4	1.41	69.2	74.8	0.79	2.11	1.93	5.11	-0.4	0.77	1.37	6.11	5.93	33	1
Cc1cc(O)cc(C)c1/C=C/c1cncc(-c2nn[nH]n2)c1	-1.93	1.7	4.82	1.66	2.27	-4.63	-3.88	4.58	10.2	11.9	65.5	5.64	3.74	1.04	3.66	-0.1	22.1	1.97	42.5	6.07
O=C(Nc1n[nH]c2nc(-c3ccco3)c(Br)cc12)C1CC1	23.7	2.41	-1.14	1.5	1.59	-1.04	1.18	5.71	15.5	6.02	4.71	4	-1.99	2.25	1.3	1.23	1.62	1.39	6.71	1.93
COC(=O)Nc1nc2cc(Oc3cccc(NC(=O)Nc4cc(C(F)(F)F)ccc4F)c3)ccc2[nH]1	0.67	0.78	4.36	-0.5	-0.07	1.1	2.02	19.1	63.5	4.16	48.2	1.96	-0.67	-2.55	2.17	4.04	38.8	1.15	10.5	0.06
Nc1ncnc2occ(-c3ccc(NC(=O)Nc4cc(C(F)(F)F)cc(C(F)(F)F)c4)cc3)c12	11.2	-0.74	–	0.74	1.44	0.06	0.78	46.7	68.2	29	90.6	-2.07	10.8	22	88.4	33.8	82.2	6.28	38.8	2.1
CCn1c(-c2nonc2N)nc2c(N3CCCC3)nccc21	-0.14	–	-2.79	-0.66	-1.59	-0.2	2.23	1.32	6.67	-1.56	1.81	-1.12	-0.65	-1.62	-1.43	-0.78	1.06	-2.27	-0.36	0.51
NC(=O)c1cccc(Nc2nccc(Nc3cccc4[nH]ncc34)n2)c1	1.1	–	19.6	6.75	57	0.54	25.2	16.1	63.1	48.5	91.1	-2.32	14.6	-2.9	4.51	5.52	22.5	36.7	81.8	4.75
NS(=O)(=O)c1ccc(N/N=C2\C(=O)Nc3ccc(C(=O)NCCc4c[nH]cn4)cc32)cc1	3.56	5.75	0.16	2.27	2.46	0.03	3.43	12.9	43.3	5.68	7.76	3.86	6.74	3.65	4	-1.9	3.01	4.09	9.31	5.2
Nc1nc(-c2ccccn2)c(-c2ccc3ncccc3n2)s1	2.48	0.52	4.22	-0.07	2	-1.07	-0.57	3.52	8.02	3.79	3.6	3.62	4.08	4.81	3.16	-2.5	2.06	0.48	0.19	2.47
COc1cccc(-n2ncc3c(N/N=C/c4cccc(F)c4)ncnc32)c1	-2.13	2.37	2.01	1.22	1.44	-4.29	0.79	10.1	34.1	3.25	14.1	4.05	1.87	2.67	7.07	-0.18	-1.44	7.82	40.9	0.92
CN1CCC(C(=O)Nc2n[nH]c3nnc(-c4ccccc4)cc23)CC1	2.38	4.13	17.6	1.08	1.05	-1.09	-0.3	2.34	10.6	4.36	8.5	7.35	3.19	4.77	5.4	-3.89	1.05	1.6	4.09	3.64
COc1ccc(COc2ccc(Cc3cnc(N)nc3N)cc2OC)cc1	2.31	3.77	-0.05	1.99	4.19	2.12	3.61	6.02	9.65	1.04	7.39	-2.58	-2.51	-2.93	-3.14	5.62	8.16	0.03	2.78	-1.03
CC1=C(C(=O)Nc2ccc3[nH]ncc3c2)C(c2ccc(F)cc2)NC(=O)N1 (centres undefined)	1.33	14.4	70.3	2.59	35.1	1.07	30.8	4.24	12.3	5.14	3.87	0.52	1.15	1.53	0.34	-1.67	0.31	-0.28	3.1	0.93
CS(=O)(=O)CCNCc1ccc(-c2ccc3ncnc(Nc4ccc(OCc5ccccc5)c(Cl)c4)c3c2)o1	1.43	-0.15	1.78	-0.29	1.05	0.91	2.44	6.23	14.2	2.73	1.79	0.03	2.97	1.42	1.36	7.05	1.37	1.77	9.7	0.32
COC(=O)Nc1nc2cc(Oc3ccc(NC(=O)Nc4cccc(C(=O)O)c4)cc3)ccc2[nH]1	-2.68	2.43	2.01	-0.28	4.54	-3.56	0.66	–	–	2.05	18.8	1.22	3.73	-0.34	2.75	5.8	15.5	-2.73	-2.81	0.33
